Measured values from PubChem BioAssay (NCATS).
Results filed as inconclusive are left out. Calls of active or inactive are those of the source. Calls come from the whole dose curve; as a rule, active = well fitted inhibition curve with a large enough effect; inconclusive = small, poorly fitted or top-dose-only effect; inactive = flat fitted curve, though single readings scatter.

test: qHTS for identification of novel therapeutic agents for treatment of microphthalmiaassociated transcription factor (MiT) renal cell carcinoma (RCC) (AID 1963991); conditions: TFE3-RCC viability, CellTiter-Glo, 48 h; measured here: UOK124 Z-AUC; stronger effect = lower value
Procedure, shortened: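 Three TFE3-fusion RCC cell lines (UOK109, UOK124, UOK145), 500 cells/well, were exposed to the 1912-compound MIPE 4.0 library for 48 hours at 37 C. Viability was read by CellTiter-Glo luminescence, normalised to DMSO (100%) and empty wells (0%), with 11-concentration curve fits.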

Structure (SMILES) | z-score
O=C1CCc2cc(OCCCCc3nnnn3C3CCCCC3)ccc2N1 | 0.136
NCCc1ccc(O)c(O)c1 | 0.079
NC[C@H](O)c1ccc(O)c(O)c1 | 0.472
CC(C)(C)OC(=O)CN(Cc1ccc(Cl)cc1)Cc1ccc([N+](=O)[O-])s1 | 0.354
Nc1nc2c(ncn2COCCO)c(=O)[nH]1 | 1.73
OCCn1cc(-c2cnc3nnn(Cc4ccc5ncccc5c4)c3n2)cn1 | 0.338
CC(C)(C)NCC(O)c1ccc(O)c(CO)c1 (stereo not drawn) | 0.591
CCc1ccc(CCOc2ccc(CC3SC(=O)NC3=O)cc2)nc1 (stereo not drawn) | 0.584
O=C(O)[C@@H](c1ccc(OCc2ccc3ccccc3n2)cc1)C1CCCC1 | 0.636
O=C(O)CCc1ccc(NCc2cccc(Oc3ccccc3)c2)cc1 | 0.797

same assay, conditions: TFE3-RCC viability, CellTiter-Glo, 48 h; measured here: UOK145 Z-AUC; stronger effect = lower value

Structure (SMILES) | z-score
Cc1c(C)c2c(c(C)c1O)CCC(C)(COc1ccc(CC3SC(=O)NC3=O)cc1)O2 (stereo not drawn) | -0.301
N[C@@H]1CONC1=O | 0.675
CC(C[N+](C)(C)C)OC(N)=O (stereo not drawn) | 0.688
O=C(C1CC1)N1CC[C@@H](Cn2c(-c3ccc(-c4ccc5occc5c4)cc3)nc3cnccc32)C1 | 0.609
Cc1n[nH]c(C)c1Cc1sc2c(c1C(=O)N1C[C@H](O)CO1)c(=O)n(C)c(=O)n2CC(C)C | 0.704
CCN(CC)CCCC(C)Nc1nc(C)cc(Nc2ccc3nc(C)cc(N)c3c2)n1 (stereo not drawn) | 0.237
CC[C@@H](C)[C@H](NC(=O)[C@H](CC1CCCCC1)NC(=O)c1ccno1)C(=O)N1CCC2(CCc3ccccc32)CC1 | -0.242
Cc1cnc(NC(=O)C2=C(O)c3ccccc3S(=O)(=O)N2C)s1 | 0.231
C1COC(NC(C2CC2)C2CC2)=N1 | 0.0437
O=NN(CCCl)C(=O)NCCCl | -0.0256
C#Cc1cccc(Nc2ncnc3cc(OCCOC)c(OCCOC)cc23)c1 | -1.55
CC(c1cc2ccccc2s1)N(O)C(N)=O (stereo not drawn) | 0.104
COc1nc(-c2ccc3c(c2)OCO3)n(-c2ccc(NC(=O)CSc3ccccc3)cc2)n1 | 0.717
NC(=O)C1CCCc2c1[nH]c1ccc(Cl)cc21 (stereo not drawn) | 0.151
COc1ccc(CC2=NN3C([C@@H](CCc4ccccc4)[C@@H](C)O)=NC(C)C3C(=O)N2)cc1OC (stereo partly drawn) | 0.717
NC(=O)c1ccc(I)c([N+](=O)[O-])c1 | -0.107
Oc1cccc(-c2nc(N3CCOCC3)c3oc4ncccc4c3n2)c1 | -2.03
CCCCNc1cc(C(=O)O)cc(S(N)(=O)=O)c1Oc1ccccc1 | -1.8
O=C1CCc2cc(OCCCCc3nnnn3C3CCCCC3)ccc2N1 | 0.331
NCCc1ccc(O)c(O)c1 | 0.506
NC[C@H](O)c1ccc(O)c(O)c1 | 0.785
CC(C)(C)OC(=O)CN(Cc1ccc(Cl)cc1)Cc1ccc([N+](=O)[O-])s1 | 0.158
Nc1nc2c(ncn2COCCO)c(=O)[nH]1 | 0.51
OCCn1cc(-c2cnc3nnn(Cc4ccc5ncccc5c4)c3n2)cn1 | 0.859
CC(C)(C)NCC(O)c1ccc(O)c(CO)c1 (stereo not drawn) | 2.94
CCc1ccc(CCOc2ccc(CC3SC(=O)NC3=O)cc2)nc1 (stereo not drawn) | 0.551
O=C(O)[C@@H](c1ccc(OCc2ccc3ccccc3n2)cc1)C1CCCC1 | 0.202
O=C(O)CCc1ccc(NCc2cccc(Oc3ccccc3)c2)cc1 | 0.0253

test: qHTS profiling for inhibitors of Plasmodium falciparum proliferation (AID 504749);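 note: 0% = DMSO vehicle and full inhibition = artemisinin control; nearly all actives have a fitted effect of over 60% in size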; conditions: P. falciparum in erythrocytes, SYBR Green DNA, 72 h; at 28.7 µM (top of the series); parasite line A
Procedure, shortened: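 Three-day growth assay of blood-stage parasites in erythrocytes (0.3% parasitemia, 2.5% hematocrit) at 37 C, 5% CO2, quantified by SYBR Green DNA staining after overnight detergent lysis.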

Structure (SMILES) | activity, negative = inhibition
Cc1c(C)c2c(c(C)c1O)CCC(C)(COc1ccc(CC3SC(=O)NC3=O)cc1)O2 (stereo not drawn) | -7.46% (inactive)
N[C@@H]1CONC1=O | -21% (inactive)
O=c1[nH]cnc2[nH]ncc12 | -0.162% (inactive)
CC(C[N+](C)(C)C)OC(N)=O (stereo not drawn) | 8.36% (inactive)
Cc1[nH]c(=O)c(C#N)cc1-c1ccncc1 | -21.8% (inactive)
O=NN(CCCl)C(=O)NCCCl | -1.48% (inactive)
NS(=O)(=O)c1cc2c(cc1Cl)NC=NS2(=O)=O | 7.83% (inactive)
CC(c1cc2ccccc2s1)N(O)C(N)=O (stereo not drawn) | 3.01% (inactive)
NCCCC(N)(C(=O)O)C(F)F (stereo not drawn) | 2.98% (inactive)
CNC[C@H](O)c1cccc(O)c1 | 6.65% (inactive)
NCCc1ccc(O)c(O)c1 | -7.96% (inactive)
NC[C@H](O)c1ccc(O)c(O)c1 | 5.08% (inactive)
CCc1ccc(CCOc2ccc(CC3SC(=O)NC3=O)cc2)nc1 (stereo not drawn) | 8.32% (inactive)

same assay, conditions: P. falciparum in erythrocytes, SYBR Green DNA, 72 h; at 28.7 µM (top of the series); parasite line B

Structure (SMILES) | activity, negative = inhibition
N[C@@H]1CONC1=O | -17% (inactive)
O=c1[nH]cnc2[nH]ncc12 | 2.37% (inactive)
CC(C[N+](C)(C)C)OC(N)=O (stereo not drawn) | 9.26% (inactive)
Cc1[nH]c(=O)c(C#N)cc1-c1ccncc1 | -1.27% (inactive)
O=NN(CCCl)C(=O)NCCCl | 4.82% (inactive)
NS(=O)(=O)c1cc2c(cc1Cl)NC=NS2(=O)=O | 11% (inactive)
CC(c1cc2ccccc2s1)N(O)C(N)=O (stereo not drawn) | -4.79% (inactive)
NCCCC(N)(C(=O)O)C(F)F (stereo not drawn) | 4.55% (inactive)
CNC[C@H](O)c1cccc(O)c1 | -11% (inactive)
NCCc1ccc(O)c(O)c1 | 1.48% (inactive)
NC[C@H](O)c1ccc(O)c(O)c1 | 9.63% (inactive)
CCc1ccc(CCOc2ccc(CC3SC(=O)NC3=O)cc2)nc1 (stereo not drawn) | 6.57% (inactive)
